# Targets with a hit are over-represented here; the source holds about 7,900 in all. About 0.6% of all pairs of compound and target were hits. Values without a mark were called inactive.
# What was measured:
# Assay in all cases: log2 fold change, soluble protein after heating vs DMSO (PISA); higher = thermal stabilisation; K562 cells, 10 uM, 30 min; active = over 0.2 and 3.5 SD of the protein, either way, in both replicates (recomputed)
# [1] = compound: CC1=C(C=C(C=C1)NC(=O)C2=CC(=CC=C2)C(C)(C)C#N)NC3=CC4=C(C=C3)N=CN(C4=O)C
# Method in brief: (§1)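 Quantification of soluble protein used TMTpro 16plex LC-MS/MS, with channel sums equalised. Samples were the supernatant after 21,000xg for 90 min of pooled aliquots from K562 cells (2×10^6 cells/mL) treated with 10 μM compound for 30 min, heated for 3 min over 48°C-58°C, and extracted in PBS with 0.5% NP-40 at 4°C. Values, from duplicates, describe thermal stability against control samples on a log2 fold-change scale.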
# [2] = compound: CC1=C(C=C(C=C1)NC(=O)C2=CC(=CC=C2)N(C)C)NC(=O)C3=CC=C(C=C3)O
# Method in brief: as §1
# [3] = compound: CC1=CC=C(C=C1)SC2=C3C=C(SC3=CN=C2)C(=O)N
# Method in brief: as §1
# [4] = compound: CC1=NC(=CC=C1)C2=C(N=C(N2)C(C)(C)C)C3=CC4=NC=CN=C4C=C3
# Method in brief: as §1
# [5] = compound: CCCCN(Cc1ccc(C(=O)NO)cc1)C(=O)Nc1ccccc1 [Nexturastat A]
# Method in brief: as §1
# [6] = compound: CCCS(=O)(=O)Nc1ccc(F)c(C(=O)c2c[nH]c3ncc(-c4ccc(Cl)cc4)cc23)c1F [vemurafenib]
# Method in brief: as §1
# [7] = compound: CCCS(=O)(=O)Nc1ccc(F)c(C(=O)c2c[nH]c3ncc(Cl)cc23)c1F
# Method in brief: as §1
# [8] = compound: CCCc1cc(C)[nH]c(=O)c1CNC(=O)c1cc(-c2ccnc(N3CCN(C)CC3)c2)cc2c1cnn2C(C)C
# Method in brief: as §1
# [9] = compound: CCN(CC)Cc1ccc2cc(COC(=O)Nc3ccc(C(=O)NO)cc3)ccc2c1 [givinostat]
# Method in brief: as §1
# [10] = compound: CCN(CCCOc1ccc2c(Nc3cc(CC(=O)Nc4cccc(F)c4)[nH]n3)ncnc2c1)CCOP(=O)(O)O [barasertib]
# Method in brief: as §1
# [11] = compound: CC[C@@H]1C(=O)N(C)c2cnc(Nc3ccc(C(=O)NC4CCN(C)CC4)cc3OC)nc2N1C1CCCC1
# Method in brief: as §1
# [12] = compound: CC[C@@H]1C(=O)N(C)c2cnc(Nc3ccc(C(=O)N[C@H]4CC[C@H](N5CCN(CC6CC6)CC5)CC4)cc3OC)nc2N1C(C)C [volasertib]
# Method in brief: as §1
# [13] = compound: CC[C@H](C)N1C=C(C2=C(C=C(C=C21)C3=CN=C(C=C3)N4CCNCC4)C(=O)NCC5=C(C=C(NC5=O)C)C)C
# Method in brief: as §1
# [14] = compound: CC[C@H](C)[C@@H](C(=O)N[C@@H]([C@@H](C)O)C(=O)N[C@@H](CC(C)C)C(=O)[C@]1(CO1)C)NC(=O)[C@H]([C@@H](C)CC)N(C)C(=O)C [epoxomicin]
# Method in brief: as §1
# [15] = compound: CCn1c(C(=O)N(C2CC2)C2CC2)cc2c3c(ncn3C)c(Nc3cc(C)n(C)n3)nc21
# Method in brief: as §1
# [16] = compound: CCn1cc(-c2ccnc3[nH]c(-c4cccc(CN(C)C)c4)cc23)c(-c2ccc(NC(=O)N(C)C)cc2)n1
# Method in brief: as §1
# [17] = compound: CN(C)CC(=O)Nc1ccc2[nH]c(=O)c3ccccc3c2c1
# Method in brief: as §1
# [18] = compound: CN(CCOC1=CC=C(C=C1)C[C@H]2C(=O)NC(=O)S2)C3=CC=CC=N3 (racemic) [rosiglitazone]
# Method in brief: as §1
# [19] = compound: CN1C2=C(C3=C1C(=O)N(N=C3)CC4=CC(=CC=C4)N)SC(=C2)S(=O)C
# Method in brief: as §1
# [20] = compound: CN1CCC(CNc2ccc3ncc(-c4cccc(OC(F)(F)F)c4)n3n2)CC1
# Method in brief: as §1
# Sequence of UniProt Q9Y287 (Q9Y287 whole entry, looked up): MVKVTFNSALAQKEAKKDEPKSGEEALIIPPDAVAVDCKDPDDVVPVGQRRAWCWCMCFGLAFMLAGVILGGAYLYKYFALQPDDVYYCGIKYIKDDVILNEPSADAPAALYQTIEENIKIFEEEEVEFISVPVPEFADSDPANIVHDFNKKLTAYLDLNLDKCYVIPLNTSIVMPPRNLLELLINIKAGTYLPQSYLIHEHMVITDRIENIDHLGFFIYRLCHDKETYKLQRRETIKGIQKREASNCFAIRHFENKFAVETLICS
# Sequence of UniProt O94889 (O94889 whole entry, looked up): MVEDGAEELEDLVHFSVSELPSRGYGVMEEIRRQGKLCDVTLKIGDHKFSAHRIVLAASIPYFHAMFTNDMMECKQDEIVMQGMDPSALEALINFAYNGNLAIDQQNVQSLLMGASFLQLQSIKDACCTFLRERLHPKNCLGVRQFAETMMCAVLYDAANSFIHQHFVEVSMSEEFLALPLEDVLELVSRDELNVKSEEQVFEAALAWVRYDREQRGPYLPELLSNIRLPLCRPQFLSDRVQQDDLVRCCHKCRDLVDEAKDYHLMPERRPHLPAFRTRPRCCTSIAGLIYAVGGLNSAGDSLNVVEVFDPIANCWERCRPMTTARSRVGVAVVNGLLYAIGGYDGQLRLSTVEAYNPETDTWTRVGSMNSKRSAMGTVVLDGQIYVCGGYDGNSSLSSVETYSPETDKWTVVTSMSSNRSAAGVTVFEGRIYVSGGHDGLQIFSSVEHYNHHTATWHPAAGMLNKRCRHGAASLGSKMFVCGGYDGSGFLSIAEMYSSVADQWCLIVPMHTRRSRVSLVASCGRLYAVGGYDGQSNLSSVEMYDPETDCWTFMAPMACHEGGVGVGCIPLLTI
# Sequence of UniProt Q8WVP7 (Q8WVP7 whole entry, looked up): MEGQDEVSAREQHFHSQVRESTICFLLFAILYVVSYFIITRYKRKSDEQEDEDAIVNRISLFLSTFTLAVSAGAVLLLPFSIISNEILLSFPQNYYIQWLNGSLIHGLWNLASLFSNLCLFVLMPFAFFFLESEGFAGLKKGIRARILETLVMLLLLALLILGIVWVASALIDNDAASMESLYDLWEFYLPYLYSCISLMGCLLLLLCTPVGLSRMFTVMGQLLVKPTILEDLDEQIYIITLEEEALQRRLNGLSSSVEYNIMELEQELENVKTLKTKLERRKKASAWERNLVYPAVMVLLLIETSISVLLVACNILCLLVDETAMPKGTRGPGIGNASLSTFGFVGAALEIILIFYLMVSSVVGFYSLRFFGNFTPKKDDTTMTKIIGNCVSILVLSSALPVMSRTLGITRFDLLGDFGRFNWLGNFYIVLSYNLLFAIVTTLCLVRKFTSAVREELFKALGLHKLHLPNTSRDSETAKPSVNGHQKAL
# Sequence of UniProt Q08334 (Q08334 whole entry, looked up): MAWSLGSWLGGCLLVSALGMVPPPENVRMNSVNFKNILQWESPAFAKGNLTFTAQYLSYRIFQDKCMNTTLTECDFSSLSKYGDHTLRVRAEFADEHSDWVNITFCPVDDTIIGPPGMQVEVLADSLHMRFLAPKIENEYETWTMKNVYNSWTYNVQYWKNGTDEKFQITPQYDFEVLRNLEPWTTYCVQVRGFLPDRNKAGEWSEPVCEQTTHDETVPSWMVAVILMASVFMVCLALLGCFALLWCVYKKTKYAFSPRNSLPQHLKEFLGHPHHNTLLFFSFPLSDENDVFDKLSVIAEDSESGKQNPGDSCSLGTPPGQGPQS
# Sequence of UniProt Q9Y2E5 (Q9Y2E5 whole entry, looked up): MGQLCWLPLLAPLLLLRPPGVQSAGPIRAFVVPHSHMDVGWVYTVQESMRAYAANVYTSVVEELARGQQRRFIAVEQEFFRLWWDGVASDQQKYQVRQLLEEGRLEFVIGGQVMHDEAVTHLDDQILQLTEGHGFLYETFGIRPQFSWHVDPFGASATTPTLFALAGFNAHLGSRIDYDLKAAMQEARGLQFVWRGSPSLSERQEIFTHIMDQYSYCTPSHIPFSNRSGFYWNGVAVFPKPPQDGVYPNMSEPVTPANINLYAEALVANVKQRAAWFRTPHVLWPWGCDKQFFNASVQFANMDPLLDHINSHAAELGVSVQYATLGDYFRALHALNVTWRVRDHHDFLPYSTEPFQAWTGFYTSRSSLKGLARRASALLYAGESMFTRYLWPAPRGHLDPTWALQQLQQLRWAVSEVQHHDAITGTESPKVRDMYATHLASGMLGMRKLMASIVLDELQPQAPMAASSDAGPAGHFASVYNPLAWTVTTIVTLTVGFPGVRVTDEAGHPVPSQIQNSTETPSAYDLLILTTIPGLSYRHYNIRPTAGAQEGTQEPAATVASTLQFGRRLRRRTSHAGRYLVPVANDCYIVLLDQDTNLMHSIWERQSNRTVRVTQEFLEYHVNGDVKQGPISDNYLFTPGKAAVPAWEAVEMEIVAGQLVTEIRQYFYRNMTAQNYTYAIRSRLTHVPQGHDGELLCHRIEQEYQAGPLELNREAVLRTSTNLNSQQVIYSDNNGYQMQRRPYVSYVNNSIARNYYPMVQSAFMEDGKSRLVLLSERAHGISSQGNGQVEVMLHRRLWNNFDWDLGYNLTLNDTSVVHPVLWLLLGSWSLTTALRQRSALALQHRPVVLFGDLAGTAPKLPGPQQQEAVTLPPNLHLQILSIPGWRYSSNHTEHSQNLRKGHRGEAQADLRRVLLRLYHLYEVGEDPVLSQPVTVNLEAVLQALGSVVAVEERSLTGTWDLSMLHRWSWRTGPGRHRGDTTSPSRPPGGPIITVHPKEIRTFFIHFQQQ
# Sequence of UniProt P23276 (P23276 whole entry, looked up): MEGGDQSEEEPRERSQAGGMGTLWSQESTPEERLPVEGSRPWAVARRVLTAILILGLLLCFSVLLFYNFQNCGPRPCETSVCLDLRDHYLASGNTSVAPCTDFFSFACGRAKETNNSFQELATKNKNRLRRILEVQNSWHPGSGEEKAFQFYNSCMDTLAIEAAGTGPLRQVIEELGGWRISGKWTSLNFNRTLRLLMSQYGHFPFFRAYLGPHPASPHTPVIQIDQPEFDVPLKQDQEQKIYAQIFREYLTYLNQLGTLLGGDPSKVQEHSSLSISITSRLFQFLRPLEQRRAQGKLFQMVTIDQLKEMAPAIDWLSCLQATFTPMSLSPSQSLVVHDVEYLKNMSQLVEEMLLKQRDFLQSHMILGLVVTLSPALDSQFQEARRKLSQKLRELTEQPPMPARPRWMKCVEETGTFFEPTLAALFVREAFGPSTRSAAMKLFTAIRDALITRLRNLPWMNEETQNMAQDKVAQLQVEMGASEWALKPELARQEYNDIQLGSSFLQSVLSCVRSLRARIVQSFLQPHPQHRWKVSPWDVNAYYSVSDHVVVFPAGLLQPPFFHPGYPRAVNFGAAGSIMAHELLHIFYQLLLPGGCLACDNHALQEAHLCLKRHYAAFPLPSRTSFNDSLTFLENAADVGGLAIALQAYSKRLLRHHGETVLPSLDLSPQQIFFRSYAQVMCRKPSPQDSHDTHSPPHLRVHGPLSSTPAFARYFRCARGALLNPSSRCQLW
# Sequence of UniProt Q9NYL2 (Q9NYL2 whole entry, looked up): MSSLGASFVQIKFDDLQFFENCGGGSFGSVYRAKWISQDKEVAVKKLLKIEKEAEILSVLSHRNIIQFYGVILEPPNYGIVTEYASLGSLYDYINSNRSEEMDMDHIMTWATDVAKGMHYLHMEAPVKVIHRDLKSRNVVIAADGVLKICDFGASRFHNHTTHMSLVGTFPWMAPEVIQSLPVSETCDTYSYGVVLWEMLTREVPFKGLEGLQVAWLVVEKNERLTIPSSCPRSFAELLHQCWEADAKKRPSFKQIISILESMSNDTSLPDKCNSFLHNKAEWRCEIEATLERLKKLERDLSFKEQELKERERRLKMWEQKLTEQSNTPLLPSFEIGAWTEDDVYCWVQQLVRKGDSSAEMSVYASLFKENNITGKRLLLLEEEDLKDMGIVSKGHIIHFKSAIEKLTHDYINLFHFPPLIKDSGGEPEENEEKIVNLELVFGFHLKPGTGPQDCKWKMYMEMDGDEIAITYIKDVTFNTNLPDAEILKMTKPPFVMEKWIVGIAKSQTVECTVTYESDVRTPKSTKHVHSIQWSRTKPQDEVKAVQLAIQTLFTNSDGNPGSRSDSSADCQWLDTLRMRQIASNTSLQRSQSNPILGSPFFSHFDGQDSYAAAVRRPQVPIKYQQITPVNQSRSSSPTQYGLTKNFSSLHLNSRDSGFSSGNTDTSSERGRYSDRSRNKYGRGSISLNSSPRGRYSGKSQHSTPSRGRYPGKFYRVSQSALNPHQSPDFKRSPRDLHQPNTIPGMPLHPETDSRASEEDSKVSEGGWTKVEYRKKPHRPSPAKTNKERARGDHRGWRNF
# Sequence of UniProt O95232 (O95232 whole entry, looked up): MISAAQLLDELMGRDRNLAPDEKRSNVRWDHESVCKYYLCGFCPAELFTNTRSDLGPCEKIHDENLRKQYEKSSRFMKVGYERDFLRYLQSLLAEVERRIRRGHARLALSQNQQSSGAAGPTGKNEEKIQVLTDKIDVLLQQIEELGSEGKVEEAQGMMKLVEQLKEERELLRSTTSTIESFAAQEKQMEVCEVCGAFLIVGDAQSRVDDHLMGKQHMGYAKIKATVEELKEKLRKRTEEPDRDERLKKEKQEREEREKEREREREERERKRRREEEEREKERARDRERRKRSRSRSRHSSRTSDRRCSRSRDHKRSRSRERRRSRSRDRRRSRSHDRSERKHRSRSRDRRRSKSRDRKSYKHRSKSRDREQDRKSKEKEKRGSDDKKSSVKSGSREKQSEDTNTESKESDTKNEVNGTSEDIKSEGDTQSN
# Sequence of UniProt Q15528 (Q15528 whole entry, looked up): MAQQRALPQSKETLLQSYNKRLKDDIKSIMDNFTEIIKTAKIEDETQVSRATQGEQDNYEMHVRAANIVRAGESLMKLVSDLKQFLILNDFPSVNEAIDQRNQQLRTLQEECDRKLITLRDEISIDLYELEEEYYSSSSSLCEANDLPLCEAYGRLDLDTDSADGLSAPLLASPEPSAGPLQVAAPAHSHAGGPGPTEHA
Target,log2 fold change [1],log2 fold change [2],log2 fold change [3],log2 fold change [4],log2 fold change [5],log2 fold change [6],log2 fold change [7],log2 fold change [8],log2 fold change [9],log2 fold change [10],log2 fold change [11],log2 fold change [12],log2 fold change [13],log2 fold change [14],log2 fold change [15],log2 fold change [16],log2 fold change [17],log2 fold change [18],log2 fold change [19],log2 fold change [20]
ILKAP (UniProt Q9H0C8),-0.026,-0.117,0.072,0.168,0,0.08,0.082,0.063,0.071,0.07,-0.135,-0.343 (active),0.127,0.077,-0.071,-0.052,0.086,0.023,-0.085,-0.064
KEL (UniProt P23276),-0.004,-0.061,0.117,0.01,0.117,-0.009,-0.015,-0.014,-0.056,-0.029,0.195,-0.085,-0.085,0.063,0.033,-0.013,-0.007,0.024,0.018,0.088
LUC7L3 (UniProt O95232),-0.046,0.034,-0.036,0.086,-0.008,0.024,0.013,-0.009,0.003,0.022,-0.057,-0.185,0.027,0.005,-0.025,0,-0.031,0.004,-0.009,-0.074
MAN2B2 (UniProt Q9Y2E5),0.017,0.049,0.033,-0.056,-0.062,-0.105,-0.17,0.139,0.014,0.041,-0.445 (active),-0.704 (active),-0.005,-0.002,0,,-0.019,-0.052,0.013,
KMT2C isoform 3 (UniProt Q8NEZ4),-0.053,-0.07,,,-0.046,-0.103,,-0.033,0.011,-0.003,-0.908 (active),,-0.02,-0.004,0.009,0.031,0,0.009,0.026,-0.337 (active)
"LRBA, A0A494BZW2",-0.082,0.06,-0.048,0.078,-0.264,,0.272,0.038,0.264,0.026,-0.04,-0.025,0.007,-0.03,-0.193,-0.039,,0.011,0.043,-0.115
LMBR1 isoform 3 (UniProt Q8WVP7),-0.156,0.17,0.128,0.036,0.134,0.049,0.175,-0.086,0,-0.007,,-0.452,,0.26,-0.074,-0.456,0.049,-0.037,0.033,-0.314
MAP3K20 isoform 2 (UniProt Q9NYL2),-0.375 (active),,-0.038,0.295,0.16,,0.044,-0.017,0.003,,,-0.1,-0.067,-0.03,0.018,,,,,
LYN isoform 2 (UniProt P07948),0.056,,-0.079,-0.079,0.376,0.095,-0.296,,-0.168,,,-0.003,0.036,0.246,0.076,,0.007,,,
LPIN3 isoform 2 (UniProt Q9BQK8),-0.152,0.005,-0.04,,-0.014,-0.001,-0.069,-0.014,-0.006,-0.054,0.016,-0.015,0.04,0.073,-0.048,-0.078,-0.054,0.135,0.002,-0.27 (active)
MED25 isoform 3 (UniProt Q71SY5),-0.033,0.022,-0.012,-0.014,,0.141,0.05,-0.083,0.105,0.019,0.057,-0.051,0.027,,-0.076,-0.203,0.096,0.018,-0.155,-0.043
LUZP1 (UniProt Q86V48),-0.128,0.136,-0.005,-0.182,0.184,0.05,-0.091,-0.029,0.031,-0.062,,-0.021,-0.026,-0.22,0.09,0.026,0.035,0.026,0.026,-0.039
IL10RB (UniProt Q08334),0.19,,-0.012,-0.17,0.082,-0.004,0.018,,0.088,0.063,0.045,-0.086,0.05,0.056,-0.089,-0.247,-0.018,0.087,0.007,0.084
MAPK14 (UniProt Q16539),1.62 (active),0.615,0.111,0.022,,0.059,0.339,0.002,0.03,-0.029,-0.065,-0.516,-0.067,,0.088,0.03,0.052,0.067,-0.231,-0.03
MAP4K5 (UniProt Q9Y4K4),0.01,0.082,0.025,-0.012,-0.042,-0.025,-0.008,-0.047,-0.024,0.1,,-0.135,-0.004,-0.014,-0.084,-0.126,-0.026,-0.005,,0.051
KLHL18 (UniProt O94889),-0.068,-0.009,0.003,,-0.099,-0.05,-0.051,0.06,-0.049,0.11,0.075,-0.178,-0.123,0.36 (active),-0.038,-0.01,-0.073,-0.019,0,0.034
MED22 (UniProt Q15528),-0.023,0.034,,0.015,-0.033,0.043,,0.014,0.117,0.028,0.133,,0.097,0.02,0.134,,-0.019,0.076,-0.043,
ITM2B (UniProt Q9Y287),0.01,-0.052,0.036,-0.046,-0.05,-0.101,-0.016,-0.482,0.001,0.076,-0.022,0.182,-0.112,0.028,0.001,,-0.036,0.057,-0.197,
